The values below come from PubChem BioAssay (NCI).

Test systems include NCI-H23 lung; NCI-H226 lung; NCI-H322M lung; HOP-62 NSCLC; NCI-H460 lung; HOP-92 NSCLC; NCI-H522 lung; A549/ATCC NSCLC; 786-0 renal; COLO 205 colon.
Experiment in all cases: NCI-60 one-dose screen, 48 h (100 = growth as untreated, 0 = no growth, -100 = all killed)
Common to all, as to settings: 10 µM unless noted

Molecules are shown by their SMILES. The panel holds about 83,000 compounds, 20% with a hit somewhere; the sample as a whole holds those more often.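 Results are percent growth after 48 hours of single-concentration exposure. 100 means growth as in untreated cells, lower positive values show inhibition; negative values down to -100 show cell death.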 Unmarked numbers belong to inactive results. Calls of active or inactive are those of the source. The calls were made as follows: active = growth percent below 10; inactive = the rest.

With `N#C/C(=C\c1ccc2ccccc2c1)c1cc2ccccc2[nH]1`, the growth was 48.8% in the assay on NCI-H23 lung; 67.9% with NCI-H226 lung; 63.3% in the assay on NCI-H322M lung; 40.4% in the assay on HOP-62 NSCLC; 13.3% with NCI-H460 lung; 41.5% with HOP-92 NSCLC. Moreover, the growth was 1.83% (active) in the assay with NCI-H522 lung, 51.1% in the assay on A549/ATCC NSCLC, 41.1% in the assay on 786-0 renal and 24.9% in the assay on COLO 205 colon.
Regarding `O=[N+]([O-])/C(=C/C=C/c1ccccc1)c1ccccc1`, the growth in the assay on NCI-H23 lung was 75.5%; in the assay on NCI-H226 lung, 87.8%; with NCI-H322M lung it was 100%; with HOP-62 NSCLC, 35.9%; in the assay with NCI-H460 lung, 70.7%; in the assay with HOP-92 NSCLC, -8.76% (active). Further, the growth with NCI-H522 lung was 19.8%; with A549/ATCC NSCLC, 72.6%; in the assay on 786-0 renal it was -7.75% (active); in the assay with COLO 205 colon, 23.2%.
For `COC(=O)c1cc(-c2ccc(OC)cc2)[nH]c1N/N=C/c1c(Cl)cccc1Cl`, the growth is 46.1% with NCI-H23 lung; 38.1% with NCI-H226 lung; 36.1% with NCI-H322M lung; -42.5% (active) with HOP-62 NSCLC; -9.38% (active) in the assay with NCI-H460 lung; 47.4% with HOP-92 NSCLC. In addition, the growth in the assay on NCI-H522 lung is 10.5%; in the assay with A549/ATCC NSCLC it was 5.26% (active); in the assay on 786-0 renal, -14% (active); in the assay on COLO 205 colon, -23.9% (active).
In the case of `Brc1c2c(c(Br)c3ccccc13)CCCC2`, the growth was 97.7% with NCI-H23 lung; 85.8% in the assay on NCI-H226 lung; 99.6% with NCI-H322M lung; 84% in the assay on HOP-62 NSCLC; 111% in the assay on NCI-H460 lung; 80.9% in the assay on HOP-92 NSCLC. For the same compound, the growth in the assay on NCI-H522 lung is 75.5%; in the assay with A549/ATCC NSCLC, 79.7%; in the assay with 786-0 renal it was 102%; with COLO 205 colon, 102%.
`COC(=O)/C=C1/SC(=Nc2ccc(C)cc2)N(CCc2c[nH]c3ccc(O)cc23)C1=O`: the growth in the assay on NCI-H23 lung was 72.7%; in the assay on NCI-H226 lung it was 83.1%; with NCI-H322M lung, 97.7%; in the assay on HOP-62 NSCLC it was 55.6%; in the assay with NCI-H460 lung it was 52.2%; in the assay with HOP-92 NSCLC, 53.7%. In addition, the growth was 42.5% in the assay on NCI-H522 lung, 84% with A549/ATCC NSCLC, 57.2% in the assay on 786-0 renal and 108% in the assay with COLO 205 colon.
Consider `COc1ccc(C(=S)N2CCN(c3ccccc3Cl)CC2)cc1OC`, for which the growth in the assay with NCI-H23 lung was 117%; in the assay on NCI-H226 lung, 98.1%; in the assay on NCI-H322M lung, 86.6%; in the assay with HOP-62 NSCLC, 90.9%; in the assay with NCI-H460 lung it was 115%; with HOP-92 NSCLC it was 86%. The growth with NCI-H522 lung was 85.8%; in the assay on A549/ATCC NSCLC, 115%; with 786-0 renal it was 97.5%; in the assay with COLO 205 colon, 99.5%.
In the case of `CCS/C(Nc1ccccc1)=C(\C#N)C(=O)N/N=C/c1ccc(Cl)cc1Cl`, the growth in the assay on NCI-H23 lung was 41.3%; in the assay on NCI-H226 lung it was 37.7%; in the assay with NCI-H322M lung, 70.9%; with HOP-62 NSCLC, 36.7%; with NCI-H460 lung, 8.05% (active); in the assay with HOP-92 NSCLC, 29.2%. Also, the growth with NCI-H522 lung was 1.02% (active); in the assay on A549/ATCC NSCLC, 38.3%; in the assay with 786-0 renal, 31.8%; with COLO 205 colon, 28.4%.
Consider `CCOC(=O)CNP(=O)(OC[C@@H](Cc1ccccc1)NC(=O)c1cc2ccccc2s1)Oc1ccccc1` (stereo not given in full), for which the growth in the assay on NCI-H23 lung was 81.1%; with NCI-H226 lung, 93.2%; with NCI-H322M lung, 93.3%; in the assay on HOP-62 NSCLC, 85.3%; in the assay with NCI-H460 lung, 72.7%; with HOP-92 NSCLC it was 69.3%. The growth with NCI-H522 lung is 71.7%; in the assay on A549/ATCC NSCLC it was 64.8%; with 786-0 renal, 89.7%; in the assay with COLO 205 colon it was 87.2%.
As to `COc1ccc(Cc2cc(-c3ccccc3)nn(Cc3ccccc3)c2=O)cc1OC`, the growth is 39.4% in the assay with NCI-H23 lung; 52% with NCI-H226 lung; 82.4% in the assay with NCI-H322M lung; 69.1% in the assay on HOP-62 NSCLC; 33.9% in the assay on NCI-H460 lung; 28% in the assay with HOP-92 NSCLC. Besides, the growth in the assay with NCI-H522 lung is 37%; with A549/ATCC NSCLC, 20%; with 786-0 renal it was 35.8%; in the assay on COLO 205 colon, 9.24% (active).
In the case of `O=C(N/N=C/c1ccc(F)cc1)c1ccc(C(F)(F)F)nc1Nc1cccc(C(F)(F)F)c1`, the growth in the assay on NCI-H23 lung is 11.3%; in the assay on NCI-H226 lung, 9.45% (active); with NCI-H322M lung it was -14.5% (active); in the assay on HOP-62 NSCLC it was -14.1% (active); with NCI-H460 lung it was -17.7% (active); in the assay on HOP-92 NSCLC it was -25.2% (active). Moreover, the growth is -15.9% (active) in the assay on NCI-H522 lung, -10.9% (active) in the assay on A549/ATCC NSCLC, -29.7% (active) in the assay on 786-0 renal and 7.69% (active) in the assay with COLO 205 colon.
As to `N#Cc1cnc(NCCc2ccncc2)nc1-n1cnc2ccccc21`, the growth in the assay on NCI-H23 lung is 76%; in the assay on NCI-H226 lung, 68.7%; with NCI-H322M lung it was 35%; in the assay on HOP-62 NSCLC, 77.3%; in the assay on NCI-H460 lung it was 39.5%; with HOP-92 NSCLC it was 95.7%. Besides, the growth with NCI-H522 lung is 55.8%; with A549/ATCC NSCLC, 53.5%; in the assay with 786-0 renal it was 40.3%; in the assay with COLO 205 colon, 72.1%.
Regarding `CCN1CC(=O)N(/N=C2\C(=O)Nc3ccccc32)C1=S`, the growth in the assay with NCI-H23 lung is 91.4%; in the assay on NCI-H226 lung, 69.6%; in the assay on NCI-H322M lung, 88.6%; in the assay on HOP-62 NSCLC, 87%; in the assay with NCI-H460 lung it was 88.3%; in the assay with HOP-92 NSCLC, 87.8%. Also, the growth in the assay on NCI-H522 lung was 85.4%; with A549/ATCC NSCLC it was 98.9%; in the assay on 786-0 renal it was 103%; in the assay with COLO 205 colon, 101%.
Consider `O=C(Cn1c(-c2ccc([N+](=O)[O-])cc2)nc2ccccc21)NNC(=O)c1cccnc1`, for which the growth was 83.4% in the assay on NCI-H23 lung; 60.3% in the assay on NCI-H226 lung; 88.6% with NCI-H322M lung; 95.2% in the assay on HOP-62 NSCLC; 76.2% in the assay with NCI-H460 lung; 38% with HOP-92 NSCLC. In addition, the growth in the assay on NCI-H522 lung is 54.7%; with A549/ATCC NSCLC it was 91.1%; in the assay on 786-0 renal, 93%; in the assay on COLO 205 colon, 92.6%.
For `CC(=O)c1cc(O)c2ccccc2c1O`, the growth is 85.9% with NCI-H23 lung; 92.9% in the assay on NCI-H226 lung; 105% in the assay on NCI-H322M lung; 87.4% in the assay on HOP-62 NSCLC; 103% in the assay with NCI-H460 lung; 92.6% in the assay with HOP-92 NSCLC. The growth is 78.7% with NCI-H522 lung, 99.7% in the assay on A549/ATCC NSCLC, 97.8% with 786-0 renal and 116% in the assay with COLO 205 colon.
